From ChEMBL document CHEMBL3988442, “University of Dundee, Small-Polar-MMV Screening Library” (2021)
For some assays here: Entries with a potency or affinity are not part of this list.

Legend:
Design in all cases: scale not given: direction of the effect not stated beside the values
[1] = molecular target: Protein translocase subunit SecA (Escherichia coli (strain K12)) (UniProt P10408); assay: Assay to Identify E. coli SecA ATPase Inhibitors; format: functional; conditions: 30 µM
[2] = molecular target: T1, Ubiquitin-activating enzyme e1, putative (Leishmania donovani (strain BPK282A1)) (UniProt E9BSI1); assay: Leishmania donovani Ubiquitin Activating Enzyme (LdE1); format: functional; conditions: 30 µM
T1 sequence (whole entry): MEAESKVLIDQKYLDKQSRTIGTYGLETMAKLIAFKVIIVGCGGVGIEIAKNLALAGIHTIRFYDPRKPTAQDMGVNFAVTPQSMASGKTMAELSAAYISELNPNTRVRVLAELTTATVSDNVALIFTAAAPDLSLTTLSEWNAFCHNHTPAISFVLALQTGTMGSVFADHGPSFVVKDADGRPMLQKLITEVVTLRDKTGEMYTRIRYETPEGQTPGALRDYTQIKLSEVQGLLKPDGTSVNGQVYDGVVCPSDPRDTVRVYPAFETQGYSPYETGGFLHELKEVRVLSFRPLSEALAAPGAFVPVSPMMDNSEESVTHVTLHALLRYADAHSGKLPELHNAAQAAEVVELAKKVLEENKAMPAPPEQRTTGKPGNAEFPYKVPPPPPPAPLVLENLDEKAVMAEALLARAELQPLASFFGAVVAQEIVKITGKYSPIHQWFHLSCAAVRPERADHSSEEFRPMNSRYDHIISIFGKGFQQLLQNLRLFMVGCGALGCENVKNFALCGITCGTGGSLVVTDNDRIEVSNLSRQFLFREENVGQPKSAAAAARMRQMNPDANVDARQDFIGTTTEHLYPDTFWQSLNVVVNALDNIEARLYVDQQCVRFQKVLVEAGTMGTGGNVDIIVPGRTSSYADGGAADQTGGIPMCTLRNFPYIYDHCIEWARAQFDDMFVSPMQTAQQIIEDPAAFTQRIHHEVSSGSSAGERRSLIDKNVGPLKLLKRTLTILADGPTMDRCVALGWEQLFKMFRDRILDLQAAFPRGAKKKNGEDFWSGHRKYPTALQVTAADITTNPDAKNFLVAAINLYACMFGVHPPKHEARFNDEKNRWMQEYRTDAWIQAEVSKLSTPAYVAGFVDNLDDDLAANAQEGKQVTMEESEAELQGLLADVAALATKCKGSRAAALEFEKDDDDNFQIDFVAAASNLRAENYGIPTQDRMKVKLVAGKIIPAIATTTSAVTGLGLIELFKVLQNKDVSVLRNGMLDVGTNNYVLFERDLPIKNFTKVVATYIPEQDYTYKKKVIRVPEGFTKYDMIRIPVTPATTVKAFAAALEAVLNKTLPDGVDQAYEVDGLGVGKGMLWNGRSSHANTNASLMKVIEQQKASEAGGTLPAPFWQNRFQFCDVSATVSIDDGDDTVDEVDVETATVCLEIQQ

[3] = molecular target: AMP-activated protein kinase, AMPK (Homo sapiens) (UniProt P54646+O43741+P54619+Q9UGJ0+Q9Y478+Q13131+Q9UGI9); assay: AMP-dependent Kinase enzyme assay. An in vitro enzyme assay that detects ADP turnover that is directly proportional to AMPK activity. This uses naive AMPK that is activated during the assay with MK-8722; format: functional; conditions: 30 µM
[4] = molecular target: Sialic acid-binding Ig-like lectin 9 (Homo sapiens) (UniProt Q9Y336); assay: Hs-Siglec9 ALPHAscreen SOP 20170721; conditions: 10 µM
Trypanosoma cruzi = assay: Trypanosoma cruzi phosphomannomutase and mannose-1-phosphate guanylyltransferase assay; format: functional; conditions: 10 µM
[5] = molecular target: T2, Arginase-2, mitochondrial (Homo sapiens) (UniProt P78540); assay: in vitro enzyme assay to detect the production of urea directly proportional to the activity of Arginase II; format: functional; conditions: 33.3 µM; note: in the data most compounds retested in dose-response had high values
T2 sequence (whole entry): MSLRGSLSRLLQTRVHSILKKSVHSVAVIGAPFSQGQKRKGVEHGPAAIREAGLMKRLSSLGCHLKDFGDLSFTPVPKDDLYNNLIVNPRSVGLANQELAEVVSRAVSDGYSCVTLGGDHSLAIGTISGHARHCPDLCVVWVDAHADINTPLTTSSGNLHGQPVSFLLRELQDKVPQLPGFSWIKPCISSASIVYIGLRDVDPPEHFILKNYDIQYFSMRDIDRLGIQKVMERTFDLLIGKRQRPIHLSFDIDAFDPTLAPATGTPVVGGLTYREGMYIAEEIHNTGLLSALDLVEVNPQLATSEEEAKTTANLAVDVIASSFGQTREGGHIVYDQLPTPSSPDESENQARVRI

[6] = molecular target: T3, Proteasome subunit beta (Trypanosoma cruzi) (UniProt O96673); assay: Trypanosoma cruzi proteasome chymotrypsin-like activity (TcProtChymo) assay.; note: in the data most compounds retested in dose-response had high values; format: functional; conditions: 9.37 µM
T3 sequence (whole entry): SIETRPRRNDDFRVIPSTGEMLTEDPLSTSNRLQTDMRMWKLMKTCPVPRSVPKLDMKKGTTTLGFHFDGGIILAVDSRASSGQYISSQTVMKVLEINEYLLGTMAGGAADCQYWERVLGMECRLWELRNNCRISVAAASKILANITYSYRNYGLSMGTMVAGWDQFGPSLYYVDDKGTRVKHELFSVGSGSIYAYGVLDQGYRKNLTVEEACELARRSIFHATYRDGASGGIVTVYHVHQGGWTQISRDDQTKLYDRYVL

Homo sapiens = organism: Homo sapiens; assay: To identify inhibition of the IFN signalling (Jak-Stat) pathway via expression of an eGFP reporter gene under the control of an IFN-stimulated response element (ISRE) containing MxA promoter.; format: functional; conditions: 30 µM
[7] = molecular target: T4, Tyrosyl-tRNA synthetase, putative (Trypanosoma cruzi (strain CL Brener)) (UniProt Q4DSP6); assay: Trypanosoma cruzi tyrosyl tRNA synthetase (TcYRS) _High Tyrosine SOP; format: functional; conditions: 30 µM; note: in the data most compounds retested in dose-response had high values
T4 sequence (whole entry): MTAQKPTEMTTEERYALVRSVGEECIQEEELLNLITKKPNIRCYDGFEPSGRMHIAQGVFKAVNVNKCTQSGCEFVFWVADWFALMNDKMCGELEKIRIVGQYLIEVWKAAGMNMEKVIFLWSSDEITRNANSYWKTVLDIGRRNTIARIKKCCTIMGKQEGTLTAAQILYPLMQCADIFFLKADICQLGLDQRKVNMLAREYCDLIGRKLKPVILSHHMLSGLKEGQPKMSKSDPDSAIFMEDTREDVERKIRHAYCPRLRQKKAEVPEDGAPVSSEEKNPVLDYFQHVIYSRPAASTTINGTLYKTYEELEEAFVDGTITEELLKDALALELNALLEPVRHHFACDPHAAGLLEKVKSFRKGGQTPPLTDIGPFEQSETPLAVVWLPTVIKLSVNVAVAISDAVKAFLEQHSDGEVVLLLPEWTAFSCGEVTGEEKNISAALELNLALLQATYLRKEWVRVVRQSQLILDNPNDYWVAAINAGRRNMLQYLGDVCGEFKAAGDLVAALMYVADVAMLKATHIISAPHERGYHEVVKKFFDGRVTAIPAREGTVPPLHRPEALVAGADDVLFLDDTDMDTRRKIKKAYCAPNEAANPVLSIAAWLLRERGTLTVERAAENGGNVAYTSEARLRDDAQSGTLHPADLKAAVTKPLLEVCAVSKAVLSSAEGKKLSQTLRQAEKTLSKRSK

[8] = molecular target: T4, Tyrosyl-tRNA synthetase, putative (Trypanosoma cruzi (strain CL Brener)); assay: Trypanosoma cruzi tyrosyl tRNA synthetase (TcYRS) SOP; format: functional; conditions: 30 µM
[9] = molecular target: Chromo domain-containing protein 1 (Saccharomyces cerevisiae (strain ATCC 204508 / S288c) (Baker's yeast)) (UniProt P32657); assay: ScCHD-1 Enzyme Inhibition Assay; format: functional; conditions: 30 µM; note: in the data most compounds retested in dose-response had high values
Sequence of Chromo domain-containing protein 1 (Saccharomyces cerevisiae (strain ATCC 204508 / S288c) (Baker's yeast)) (P32657 whole entry, the tested form may be a part): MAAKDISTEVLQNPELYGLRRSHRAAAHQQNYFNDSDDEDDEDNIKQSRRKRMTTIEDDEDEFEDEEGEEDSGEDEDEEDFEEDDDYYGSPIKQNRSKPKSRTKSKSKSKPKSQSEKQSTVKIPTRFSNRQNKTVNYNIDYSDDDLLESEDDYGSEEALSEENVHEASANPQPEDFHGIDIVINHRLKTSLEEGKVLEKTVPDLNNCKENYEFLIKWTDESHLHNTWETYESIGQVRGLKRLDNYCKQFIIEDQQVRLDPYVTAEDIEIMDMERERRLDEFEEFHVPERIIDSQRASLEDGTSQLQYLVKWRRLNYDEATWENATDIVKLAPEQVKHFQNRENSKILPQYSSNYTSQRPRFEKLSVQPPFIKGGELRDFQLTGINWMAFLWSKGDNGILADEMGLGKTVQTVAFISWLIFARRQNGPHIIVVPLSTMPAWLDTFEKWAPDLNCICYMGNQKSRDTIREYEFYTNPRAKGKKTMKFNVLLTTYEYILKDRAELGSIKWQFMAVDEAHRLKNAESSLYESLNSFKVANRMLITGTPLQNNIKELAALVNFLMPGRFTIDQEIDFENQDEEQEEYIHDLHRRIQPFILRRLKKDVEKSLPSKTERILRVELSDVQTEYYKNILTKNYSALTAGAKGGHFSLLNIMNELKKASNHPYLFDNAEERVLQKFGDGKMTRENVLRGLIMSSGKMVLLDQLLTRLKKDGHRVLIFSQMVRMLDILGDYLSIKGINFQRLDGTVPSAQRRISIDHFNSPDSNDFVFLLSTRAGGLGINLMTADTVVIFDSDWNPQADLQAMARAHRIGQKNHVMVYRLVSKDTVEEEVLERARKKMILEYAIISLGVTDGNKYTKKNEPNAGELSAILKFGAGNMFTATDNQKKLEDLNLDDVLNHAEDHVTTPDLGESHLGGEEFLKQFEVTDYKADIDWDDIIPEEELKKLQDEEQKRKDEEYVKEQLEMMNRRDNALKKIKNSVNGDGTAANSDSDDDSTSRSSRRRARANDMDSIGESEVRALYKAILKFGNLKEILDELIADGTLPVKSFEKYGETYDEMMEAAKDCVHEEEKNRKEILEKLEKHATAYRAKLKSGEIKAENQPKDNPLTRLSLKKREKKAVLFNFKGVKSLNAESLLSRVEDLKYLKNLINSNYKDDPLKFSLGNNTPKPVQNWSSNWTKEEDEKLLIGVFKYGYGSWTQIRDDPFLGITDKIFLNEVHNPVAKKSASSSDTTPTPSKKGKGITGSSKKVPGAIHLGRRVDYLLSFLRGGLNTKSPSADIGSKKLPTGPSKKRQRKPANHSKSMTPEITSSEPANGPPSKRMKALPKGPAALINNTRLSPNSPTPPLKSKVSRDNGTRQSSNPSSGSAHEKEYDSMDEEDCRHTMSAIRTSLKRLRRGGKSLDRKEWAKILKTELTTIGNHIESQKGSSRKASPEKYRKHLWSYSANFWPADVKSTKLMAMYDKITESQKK

Sequence of Sialic acid-binding Ig-like lectin 9 (Homo sapiens) (Q9Y336 whole entry): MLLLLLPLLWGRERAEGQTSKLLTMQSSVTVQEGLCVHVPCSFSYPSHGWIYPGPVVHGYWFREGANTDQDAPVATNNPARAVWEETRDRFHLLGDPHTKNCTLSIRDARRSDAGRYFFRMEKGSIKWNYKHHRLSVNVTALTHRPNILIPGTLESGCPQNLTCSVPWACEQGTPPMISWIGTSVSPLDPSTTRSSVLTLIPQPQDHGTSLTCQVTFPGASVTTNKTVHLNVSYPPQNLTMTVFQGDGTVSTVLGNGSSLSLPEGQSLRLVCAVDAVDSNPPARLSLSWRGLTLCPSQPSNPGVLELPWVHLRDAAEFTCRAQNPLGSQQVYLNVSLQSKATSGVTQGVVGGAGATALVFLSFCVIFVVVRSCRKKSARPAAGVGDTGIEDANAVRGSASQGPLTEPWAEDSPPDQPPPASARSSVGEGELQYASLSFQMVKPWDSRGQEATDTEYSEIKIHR
Sequence of Protein translocase subunit SecA (Escherichia coli (strain K12)) (P10408 whole entry): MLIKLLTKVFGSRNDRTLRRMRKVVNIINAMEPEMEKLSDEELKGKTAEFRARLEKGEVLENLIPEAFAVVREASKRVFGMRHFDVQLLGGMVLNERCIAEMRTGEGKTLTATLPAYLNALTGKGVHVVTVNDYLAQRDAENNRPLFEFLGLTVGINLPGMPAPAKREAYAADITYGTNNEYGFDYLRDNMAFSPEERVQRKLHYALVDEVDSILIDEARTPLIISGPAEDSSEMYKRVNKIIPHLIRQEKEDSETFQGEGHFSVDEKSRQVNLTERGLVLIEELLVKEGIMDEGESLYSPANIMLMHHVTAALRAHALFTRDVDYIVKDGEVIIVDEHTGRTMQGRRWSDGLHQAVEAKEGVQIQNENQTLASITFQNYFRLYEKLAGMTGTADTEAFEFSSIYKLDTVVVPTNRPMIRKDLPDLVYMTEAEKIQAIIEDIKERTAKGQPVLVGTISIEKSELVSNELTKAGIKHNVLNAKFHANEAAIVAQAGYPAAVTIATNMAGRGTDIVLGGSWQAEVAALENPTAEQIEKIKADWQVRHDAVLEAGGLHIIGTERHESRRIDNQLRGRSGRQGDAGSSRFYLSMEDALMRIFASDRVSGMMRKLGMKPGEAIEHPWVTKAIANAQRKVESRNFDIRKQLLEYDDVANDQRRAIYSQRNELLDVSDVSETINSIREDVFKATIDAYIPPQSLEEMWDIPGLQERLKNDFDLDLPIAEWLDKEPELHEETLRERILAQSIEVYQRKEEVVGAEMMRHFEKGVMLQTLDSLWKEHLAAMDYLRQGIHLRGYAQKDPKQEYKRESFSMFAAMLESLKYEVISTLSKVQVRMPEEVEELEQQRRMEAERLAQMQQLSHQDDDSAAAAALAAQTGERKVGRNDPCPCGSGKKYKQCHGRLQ

SMILES	Percent Effect [1]	Percent Effect [2]	Percent Effect [3]	Percent Effect [4]	Percent Effect (Trypanosoma cruzi)	Percent Effect [5]	Percent Effect [6]	Percent Effect (Homo sapiens)	Percent Effect [7]	Percent Effect [8]	Percent Effect [9]
O=C(N1CCCO1)[C@@]12CCO[C@@H]1CCN(C1CCCCC1)C2	-5.99%	16%	-8.58%	1.15%	0%	-50.7%	4.96%	-2.54%	-105%	15%	-10.2%
Cc1nc(C)c(CC(=O)Nc2nnc(C)s2)c(=O)[nH]1	-0.0632%	-13.2%	-1.32%	2.92%	2.82%	1.15%	7.85%	0.477%	4.41%	21.9%	-10.9%
NC(=O)CN1CCCN(C(=O)c2ccn(-c3cccc(F)c3)n2)CC1	-1.81%	6.94%	-1.98%	-6%	-3.01%	2.21%	10.3%	-17.8%	-1.05%	5.13%	-0.989%
Cc1nn(C)c(Cl)c1C1CCCN1C(=O)c1ccc2nncn2c1 (stereo unspecified)	-3.02%	0%	2.19%	-4.7%	-4.25%	0%	3.6%	-2.92%	-4.43%	-6.17%	-0.833%
CC(O)CN1CCN(C(=O)c2cc3ccccc3[nH]c2=O)CC1 (stereo unspecified)	-2.78%	2.63%	-2.27%	10.3%	-3.8%	-4.73%	13.1%	-25.9%	1.06%	-5.2%	-3.52%
Cc1cnn(CC2CN(Cc3nc4ccccc4nc3C)CCO2)c1 (stereo unspecified)	-4.61%	2.6%	-4.31%	-1.3%	6.56%	-4%	7.52%	-8.59%	9.52%	14.1%	-22.4%
CC(NCc1ccncc1)c1cc(F)ccc1N1CCN(C)CC1 (stereo unspecified)	-1.22%	5.41%	-10.4%	21%	6.16%	15.6%	5.58%	-10.1%	2.15%	11.1%	-9.91%
Cc1ccc(N2CCCC(NCc3ccncc3)C2)nn1 (stereo unspecified)	-2.1%	11.4%	-4.43%	-7.21%	0.718%	-3.23%	26.8%	-2.46%	0%	2.53%	-31.9%
CC(=O)N1CCC(c2nccnc2Oc2ccccc2)CC1	-6.13%	4.05%	4.17%	-0.964%	-6.32%	-3.02%	4.06%	13.5%	2.15%	1.3%	11.4%
Brc1cc2c(cc1CN1CCC(N3CCCCC3)CC1)OCCO2	-3.24%	-1.39%	-9.98%	-5.8%	-0.291%	5.74%	10.7%	2.68%	5.26%	10.3%	-2.58%
Cc1ccc(=O)n(CC2(O)CCN(Cc3ccsc3)CC2)n1	1.03%	1.35%	9.78%	-1.02%	-4.74%	3.02%	12.9%	2.32%	7.53%	9.09%	-6.08%
COc1ccccc1OCC(=O)NS(=O)(=O)c1ccccc1F	-3.52%	13.5%	-3.34%	25.9%	4.44%	-0.952%	11.9%	6.7%	2.65%	9.76%	-10.8%
Cc1nonc1CC(=O)N1C[C@@H]2CC[C@H](C1)N(Cc1ccccc1)C2=O	-5.85%	-2.7%	-1.13%	6.66%	-4.83%	-2.86%	6.9%	0.776%	0.529%	2.44%	-2.68%
O=C(Cc1c[nH]c2ccccc12)N1CCN(C(=O)c2ccoc2)CC1	-2.06%	13.2%	1.95%	-3.58%	0.487%	14.2%	12.9%	21.1%	7.45%	18.2%	-2.68%
Cc1nc2c(c(N3CC=CC3)n1)CCN(Cc1ccoc1)CC2	-7.04%	5.2%	2.16%	4.88%	-1.87%	1.38%	9.65%	-16.9%	3.23%	8.64%	1.68%
COc1nc2c(cc1C(=O)N1C[C@H](N)C[C@H]1C(=O)NC(C)C)CCC2	-3.3%	18.1%	-10.6%	9.06%	6.51%	8.83%	16.3%	9.52%	6.32%	15.4%	-4.1%
